Data: ChEMBL document CHEMBL5308504, “Tm Shift (DSF) assay results for EUbOPEN Chemogenomics Library” (2023)
Numbered stars: 1 amine (or outer) side, 2 acyl side, 3 side chain; on linkers, the order of the positions; unused ones are H or OH. Bridge positions count the residues as written; N and C are the ends. Square brackets hold non-standard residues; d marks the D form. Peptide text beside a SMILES is read from it. I, II: the chains in the order shown. Hexamethylenediamine = C(CCCN[*:2])CCN[*:1]; Dip = N[C@H](C(=O)O)C(c1ccccc1)c1ccccc1; Chg = N[C@H](C(=O)O)C1CCCCC1; NMeA = CN[C@@H](C)C(=O)O

Tests used:
Conditions in all cases: Compound concentration 20.0 uM, Protein concentration 2.0 uM, Result type QC Liability
[1] = target: Tyrosine-protein kinase ABL1 (Homo sapiens) (UniProt P00519)
[2] = target: Cyclin-dependent kinase 2 (Homo sapiens) (UniProt P24941)
[3] = target: Casein kinase I isoform delta (Homo sapiens) (UniProt P48730)
[4] = target: Glycogen synthase kinase-3 beta (Homo sapiens) (UniProt P49841)
[5] = target: Mitogen-activated protein kinase 1 (Homo sapiens) (UniProt P28482)
[6] = target: T1, Aurora kinase A (Homo sapiens) (UniProt O14965)
T1 sequence (whole entry): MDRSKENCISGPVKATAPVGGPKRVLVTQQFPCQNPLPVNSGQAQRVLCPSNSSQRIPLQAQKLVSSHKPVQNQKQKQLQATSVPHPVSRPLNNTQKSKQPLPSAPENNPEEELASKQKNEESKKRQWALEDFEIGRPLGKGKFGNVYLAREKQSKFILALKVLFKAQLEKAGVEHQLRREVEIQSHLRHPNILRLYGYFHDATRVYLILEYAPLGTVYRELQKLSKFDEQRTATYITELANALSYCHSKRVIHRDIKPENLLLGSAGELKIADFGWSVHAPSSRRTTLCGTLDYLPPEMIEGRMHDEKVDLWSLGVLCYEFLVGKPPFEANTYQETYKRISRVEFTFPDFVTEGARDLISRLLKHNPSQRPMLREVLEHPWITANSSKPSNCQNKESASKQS

Sequence of Glycogen synthase kinase-3 beta (Homo sapiens) (P49841 whole entry, looked up): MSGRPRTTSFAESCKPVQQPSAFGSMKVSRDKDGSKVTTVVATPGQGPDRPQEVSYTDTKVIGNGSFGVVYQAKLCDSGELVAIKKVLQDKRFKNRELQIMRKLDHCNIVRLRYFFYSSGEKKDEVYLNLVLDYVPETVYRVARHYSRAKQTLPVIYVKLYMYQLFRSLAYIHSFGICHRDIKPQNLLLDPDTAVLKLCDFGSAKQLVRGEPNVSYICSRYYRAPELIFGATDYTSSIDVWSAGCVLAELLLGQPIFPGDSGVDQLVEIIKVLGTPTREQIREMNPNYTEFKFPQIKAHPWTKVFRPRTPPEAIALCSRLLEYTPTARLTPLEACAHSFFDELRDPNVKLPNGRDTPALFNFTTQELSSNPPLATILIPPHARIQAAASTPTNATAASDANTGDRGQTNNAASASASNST
Sequence of Mitogen-activated protein kinase 1 (Homo sapiens) (P28482 whole entry): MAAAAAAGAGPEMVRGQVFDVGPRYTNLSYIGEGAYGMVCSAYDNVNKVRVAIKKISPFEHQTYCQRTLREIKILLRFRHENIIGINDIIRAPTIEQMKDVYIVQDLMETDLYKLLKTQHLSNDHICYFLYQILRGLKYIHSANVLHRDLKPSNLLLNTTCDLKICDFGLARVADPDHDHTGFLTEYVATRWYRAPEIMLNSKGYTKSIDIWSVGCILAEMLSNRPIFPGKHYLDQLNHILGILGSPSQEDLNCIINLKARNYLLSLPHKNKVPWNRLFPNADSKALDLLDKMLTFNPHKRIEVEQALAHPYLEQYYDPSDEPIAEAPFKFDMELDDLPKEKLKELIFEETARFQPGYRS
Sequence of Tyrosine-protein kinase ABL1 (Homo sapiens) (P00519 whole entry): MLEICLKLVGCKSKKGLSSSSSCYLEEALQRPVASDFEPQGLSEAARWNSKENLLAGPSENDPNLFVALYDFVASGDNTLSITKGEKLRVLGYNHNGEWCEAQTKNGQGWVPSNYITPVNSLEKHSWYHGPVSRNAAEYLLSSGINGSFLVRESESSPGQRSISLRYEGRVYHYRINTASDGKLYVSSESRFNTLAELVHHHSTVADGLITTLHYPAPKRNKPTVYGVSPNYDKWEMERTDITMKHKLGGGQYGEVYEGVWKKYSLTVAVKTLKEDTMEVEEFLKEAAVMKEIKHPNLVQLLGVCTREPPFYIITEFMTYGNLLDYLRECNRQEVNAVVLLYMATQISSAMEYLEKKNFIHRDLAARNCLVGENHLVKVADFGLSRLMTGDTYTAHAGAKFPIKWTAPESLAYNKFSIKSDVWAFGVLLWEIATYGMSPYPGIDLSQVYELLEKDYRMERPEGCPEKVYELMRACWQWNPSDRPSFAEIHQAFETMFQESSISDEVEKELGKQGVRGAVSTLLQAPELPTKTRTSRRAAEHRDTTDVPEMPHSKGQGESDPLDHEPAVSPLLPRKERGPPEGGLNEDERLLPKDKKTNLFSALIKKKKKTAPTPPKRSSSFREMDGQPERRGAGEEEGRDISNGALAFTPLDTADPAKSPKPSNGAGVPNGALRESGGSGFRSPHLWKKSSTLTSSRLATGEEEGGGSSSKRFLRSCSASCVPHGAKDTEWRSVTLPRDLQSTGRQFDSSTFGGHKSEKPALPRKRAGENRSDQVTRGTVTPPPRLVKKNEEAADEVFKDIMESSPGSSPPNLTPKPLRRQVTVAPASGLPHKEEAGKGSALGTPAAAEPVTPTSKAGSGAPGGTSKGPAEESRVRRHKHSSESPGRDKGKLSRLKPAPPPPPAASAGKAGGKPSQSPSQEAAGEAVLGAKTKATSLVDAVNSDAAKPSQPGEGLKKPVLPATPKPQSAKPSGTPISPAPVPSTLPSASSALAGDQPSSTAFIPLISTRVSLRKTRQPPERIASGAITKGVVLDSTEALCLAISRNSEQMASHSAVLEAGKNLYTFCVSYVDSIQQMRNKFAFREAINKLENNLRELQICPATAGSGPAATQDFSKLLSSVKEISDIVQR
Sequence of Casein kinase I isoform delta (Homo sapiens) (P48730 whole entry, looked up, canonical isoform): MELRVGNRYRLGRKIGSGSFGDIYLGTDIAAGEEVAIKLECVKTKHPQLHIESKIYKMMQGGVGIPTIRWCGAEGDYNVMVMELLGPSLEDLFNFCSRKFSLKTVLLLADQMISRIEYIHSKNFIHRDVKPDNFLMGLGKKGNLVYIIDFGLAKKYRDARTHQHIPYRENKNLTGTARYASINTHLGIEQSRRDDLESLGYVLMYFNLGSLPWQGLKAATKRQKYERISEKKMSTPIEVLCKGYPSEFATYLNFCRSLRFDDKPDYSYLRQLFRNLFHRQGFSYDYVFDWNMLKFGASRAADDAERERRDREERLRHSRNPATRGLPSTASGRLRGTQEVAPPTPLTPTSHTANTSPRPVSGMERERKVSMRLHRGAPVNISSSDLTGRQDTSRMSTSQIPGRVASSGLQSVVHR

SMILES | ΔTm [1] [°C] | ΔTm [2] [°C] | ΔTm [3] [°C] | ΔTm [4] [°C] | ΔTm [5] [°C] | ΔTm [6] [°C]
N[C@@H](CC(=O)O)Cn1nnc(-c2ccc(Oc3ncc(Cl)cc3F)cc2)n1 | 0.91 | 0.66 | -0.24 | 0.34 | 0.49 | -0.25
COc1cc(Oc2nc(-c3ccc(NC(=O)C4CCOC4)cc3)nn3c(C)nc(C)c23)cc(OC)c1OC (centres undefined) | 0.18 | 0.72 | 0.03 | -0.39 | 0.18 | 0.1
CNC(=O)c1c[nH]c2ccc(Nc3nccc(-c4ccccn4)n3)cc12 | 2 | 1.28 | 0.6 | 2.67 | 0.16 | 1.47
O=C(O)c1cccc(C2=C(c3cc(Cl)ccc3OCc3ccc(F)cc3F)CCC2)n1 | -0.85 | -1.05 | -0.59 | 0 | -0.17 | -0.7
NCCCc1c(C(=O)O)[nH]c2ccc(C(=O)Nc3ccccc3)cc12 | 0.08 | 0.25 | 0.53 | -0.39 | 0.25 | -1.5
CCn1c(-c2nonc2N)nc2cncc(C(=O)N3CC[C@H](N)C3)c21 | -0.16 | 0.25 | 0.4 | 6 | 0.69 | 0.77
CN(C)[C@H]1C[C@H](n2cnc(-c3ccc(F)cn3)c2-c2ccnc3[nH]ccc23)C1 | 0.17 | 0.4 | 4.93 | -0.83 | 0.21 | -0.76
CCOc1ccc(S(=O)(=O)Nc2ccc(Cl)cc2C#Cc2cnc(C(=O)O)cc2OC)c2ncccc12 | -0.94 | -1.65 | -1.46 | -1.14 | -0.06 | -2.25
CC(C(=O)Nc1cc(C#N)ccc1CCCC(=O)O)c1ccc(F)c2ccccc12 (centres undefined) | 0.96 | 0.61 | 0.09 | 0.53 | -0.07 | -0.36
CN(c1ccc(C(F)(F)F)cc1)S(=O)(=O)c1ccc(C(=O)Nc2nc(-c3ccccn3)cs2)cc1 | 7.05 | 10.4 | 5.15 | 13.4 | 1.92 | 9.24
CC(C)(C)OC(=O)CN1C(=O)c2c(OCC(=O)O)cccc2Oc2ccc(C(F)(F)F)cc21 | 0.48 | 0.55 | 0.4 | 1.17 | 0.51 | -0.28
N#Cc1cccc(-c2c[nH]c3ncnc(N4CCOCC4)c23)c1 | 1.39 | 1.88 | 0.56 | 4.32 | 0.64 | 4.35
COc1cc(C)c(S(=O)(=O)N(C)CCOCC(=O)N(C)[C@H]2CCC[C@@H](N3CCN(C)CC3)C2)c(C)c1 | -0.63 | 0.33 | 0.16 | -0.91 | -0.21 | -0.27
CC(C)Oc1ccc(Cc2ccc(NC3=NCCN3)cc2)cc1 | 0.13 | 0.19 | -0.09 | -0.57 | -0.5 | -0.48
CC(=O)Nc1nc(CN2CCC[C@H](Cc3cc(C)nc(C)c3)C2)cs1 | 0.19 | 0 | 0.1 | -0.34 | 0.5 | 0.28
Cc1cn([C@H](C)CC#N)c(=O)c2cc(Cn3nc(C(F)F)cc3Cl)nn12 | 0.14 | -0.62 | -0.16 | -0.46 | 0.16 | -1.16
Cc1cnc(-c2cnc(NCCNc3ccc(C#N)cn3)nc2-c2ccc(Cl)cc2Cl)[nH]1 | 0.86 | 1.98 | 1.3 | 14.6 | 1.17 | 2.09
CN1CCN(c2ccc(-n3cc(-c4ccncc4OCC4CCNCC4)cn3)cc2)CC1 | 1.5 | 1.21 | 1.48 | -0.06 | 0.53 | -0.52
Cc1c(CCC(=O)O)cccc1NC(=O)[C@@H](c1ccc(-c2cncc(Cl)c2)c(F)c1)C1CCCC1 | 1.34 | -0.35 | -0.06 | 0.61 | -0.61 | 4.78
CN1CCN(c2ccc(/C=C(\C#N)c3ccccc3Br)cc2)CC1 | -0.04 | 0.19 | 0.85 | -0.47 | 0.11 | -1.83
Cc1cn(CCN2CCN(c3ccccc3-c3cc(C#N)cc(C(=O)NCCCN4CCCC4)c3)CC2)c2ccccc12 | 0.13 | 0.91 | -2.16 | -0.98 | 0.52 | -0.16
O=C(O)/C=C/c1ccc(Cn2ccnc2)cc1 | 0.1 | 0.39 | 0.22 | 0.69 | 0.29 | 0.06
CCS(=O)(=O)Nc1cccc(Oc2cncc(Nc3ccc(I)cc3F)c2C(N)=O)c1 | 0.95 | 0.72 | -0.53 | -0.71 | -2.21 | 1.45
CN[C@@H](C)C(=O)N[C@H](C(=O)N1CCC[C@H]1C(=O)N[C@H](C(=O)NCCCCCCNC(=O)[C@@H](NC(=O)[C@@H]1CCCN1C(=O)[C@@H](NC(=O)[C@H](C)NC)C1CCCCC1)C(c1ccccc1)c1ccccc1)C(c1ccccc1)c1ccccc1)C1CCCCC1 (I: H-[NMeA][Chg]P[Dip] / II: H-[NMeA][Chg]P[Dip]; linker I:C-II:C via Hexamethylenediamine) | -0.65 | -1.8 | -0.57 | -0.94 | -1.01 | -1.85
